This note sets out measurements from PubChem BioAssay.

The subject of experiment [1] is TRPC4 beta (transient receptor potential cation channel C4), mouse. The experiment is described as follows: activators of mouse TRPC4 channel, confirmation, cell-based, Fluo4 calcium, HEK293 TRPC4beta/mu-opioid, duplicates, 10 µM (AID 2426). Conditions: Fluo4 calcium fluorescence, at 10 µM; stronger effect = higher value.
Experiment [2] relates to transient receptor potential cation channel C4 beta (TRPC4), mouse. Nature of the experiment: activators of mouse TRPC4 channel, confirmation, cell-based, second round, Fluo4, HEK293 TRPC4beta/mu-opioid, 1 µM (AID 2461;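 active = primary screen active and over 50% activation in each of two duplicate runs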). The following applies: Fluo4 calcium fluorescence, at 1 µM; stronger effect = higher value.
The test system of experiment [3] is TRPC4 (transient receptor potential cation channel C4 beta), mouse. Nature of the experiment: positive allosteric modulators of mouse TRPC4, confirmation, cell-based, second round, Fluo-4, HEK293 TRPC4beta/mu-opioid, 1 µM (AID 2554;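 active = primary screen hit whose fluorescence ratio, in both repeats, exceeds the weak agonist control mean by 3 SD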). The following applies: DAMGO EC20, Fluo-4 calcium flux, at 1 µM; stronger effect = higher value. On the technique in general: A change in cytosolic calcium serves as a functional read-out for many receptors and channels.

The test system of experiment [4] is TRPC4 beta (transient receptor potential cation channel C4), mouse. Nature of the experiment: positive allosteric modulators of mouse TRPC4, confirmation, cell-based, Fluo-4, HEK293 TRPC4beta/mu-opioid (AID 2555;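 active = primary screen hit whose calcium fluorescence ratio, in both repeats, exceeds the weak agonist control mean by 3 SD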). Conditions: DAMGO EC20, Fluo-4 calcium flux, at 10 µM; stronger effect = higher value.
Experiment [5] addresses Short transient receptor potential channel 4 (Mus musculus) (UniProt Q9QUQ5). Nature of the experiment: inhibitors of mouse TRPC4 channel, confirmation, cell-based, Fluo4, HEK293 TRPC4beta/mu-opioid (AID 2636;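 active = calcium signal cut by more than 3 SD below the full-agonist control yet still positive, in both repeats and the earlier primary screen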). The following applies: DAMGO, Fluo4 calcium flux, at 10 µM; stronger effect = higher value.
Experiment [6] has the same target. The experiment is described as follows: inhibitors of mouse TRPC4 channel, confirmation, cell-based, second round, Fluo4, HEK293 TRPC4beta/mu-opioid, 1 µM (AID 2637;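 active = calcium signal ratio cut to more than 3 SD under the fully stimulated control mean yet still positive, in both repeats and the primary screen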;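 as to inhibition: percent of integrated ratio relative to wells lacking test compound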). The following applies: Fluo4 calcium flux, DAMGO, at 1 µM; stronger effect = higher value.
For experiment [7] the target is unchanged. Nature of the experiment: mouse TRPC4 channel activators, dose response, cell-based, HEK293 TRPC4/mu-opioid, Fluo-4 calcium (AID 434937;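 active = primary screen activator hit with a dose response curve and TRPC4 channel activation at any tested dose; inactive = no activation, no dose response, or not a primary hit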).
Experiment [8] has the same target. The experiment is described as follows: TRPC4 positive allosteric modulators, dose response, cell-based, HEK293 TRPC4/mu-opioid, Fluo-4 calcium, EC20 DAMGO (AID 434941;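 active = earlier screen potentiator hit that boosts the TRPC4 ion channel at some dose, with a dose response; inactive = no potentiation, no dose response, or not a prior hit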;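 also: calcium entry triggered by an EC20 dose of DAMGO at the co-expressed mu-opioid receptor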).
The target of experiment [9] is Short transient receptor potential channel 6 (Mus musculus) (UniProt Q61143). The experiment is described as follows: inhibition of mouse TRPC6 channel, confirmation, selectivity assay for TRPC4 inhibitor project, cell-based, HEK293, membrane potential dye, duplicate (AID 434948;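 active = active in primary screen and both duplicates, each dropping signal beyond three positive-control SD with fluorescence still positive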). Conditions: HEK293 TRPC6, membrane potential dye fluorescence, at 10 µM, stimulated with maximal-effect acetylcholine; stronger effect = higher value.
Chain of Short transient receptor potential channel 6 (Mus musculus) (Q61143 whole entry, looked up): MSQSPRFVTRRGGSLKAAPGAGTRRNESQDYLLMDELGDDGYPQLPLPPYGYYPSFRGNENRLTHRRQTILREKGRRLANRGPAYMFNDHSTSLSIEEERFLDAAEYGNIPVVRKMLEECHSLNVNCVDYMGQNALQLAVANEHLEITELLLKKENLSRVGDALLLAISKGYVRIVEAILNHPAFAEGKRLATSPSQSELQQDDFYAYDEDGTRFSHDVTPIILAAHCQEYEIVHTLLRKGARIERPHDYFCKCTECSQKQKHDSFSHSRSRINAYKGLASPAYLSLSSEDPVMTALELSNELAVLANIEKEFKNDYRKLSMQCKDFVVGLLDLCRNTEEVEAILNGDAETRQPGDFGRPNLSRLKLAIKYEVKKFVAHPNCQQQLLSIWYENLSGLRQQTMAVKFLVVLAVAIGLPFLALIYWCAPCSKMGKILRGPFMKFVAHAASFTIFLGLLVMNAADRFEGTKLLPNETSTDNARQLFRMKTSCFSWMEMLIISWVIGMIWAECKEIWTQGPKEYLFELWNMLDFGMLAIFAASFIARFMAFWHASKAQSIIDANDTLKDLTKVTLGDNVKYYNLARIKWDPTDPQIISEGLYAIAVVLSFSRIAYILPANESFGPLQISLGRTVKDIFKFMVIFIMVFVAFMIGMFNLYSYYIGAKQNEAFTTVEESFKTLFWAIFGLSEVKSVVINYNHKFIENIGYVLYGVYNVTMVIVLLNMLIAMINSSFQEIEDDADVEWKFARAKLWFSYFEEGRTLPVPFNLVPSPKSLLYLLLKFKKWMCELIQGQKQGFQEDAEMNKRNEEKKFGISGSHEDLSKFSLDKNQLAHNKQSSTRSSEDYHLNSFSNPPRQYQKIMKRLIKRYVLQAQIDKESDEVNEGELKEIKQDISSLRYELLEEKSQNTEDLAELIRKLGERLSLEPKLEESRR

Experiment [10] has the same target. The experiment is described as follows: activation of mouse TRPC6 channel, confirmation, selectivity assay for TRPC4 activator project, cell-based, HEK293, membrane potential dye, duplicate (AID 434950;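 active = membrane potential signal rise above negative control mean plus 3 SD in both duplicates, also active in the earlier TRPC4 screen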). Conditions: HEK293 TRPC6, membrane potential fluorescence, at 10 µM; stronger effect = higher value.
Experiment [11] has the same target. Nature of the experiment: TRPC6 potentiation by TRPC4 potentiator hits, confirmation, selectivity assay for TRPC4 potentiator project, HEK293 cells, membrane potential dye, duplicate (AID 434952;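 active = compound raising the membrane signal above positive-control mean plus 3 SD in both repeats, and a primary screen hit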). The following applies: HEK293 TRPC6, membrane potential dye fluorescence, at 10 µM, maximal acetylcholine added after compound; stronger effect = higher value.
Experiment [12] addresses Short transient receptor potential channel 4 (Mus musculus) (UniProt Q9QUQ5). The experiment is described as follows: calcium flux activators in TRPC4/5HT1a cells, counter-screen for TRPC4 activator project, cell-based, second counter screen, HEK293 TRPC4/5HT1a, Fluo-4 (AID 434977;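 active = calcium signal rise above buffer-control mean plus 5 SD in both duplicates, and also a hit in the primary screen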). Conditions: Fluo-4 calcium flux, at 10 µM; stronger effect = higher value.
A short description of experiment [13]: calcium flux inhibitors in TRPC4/5HT1a cells, confirmation, counter-screen for TRPC4 inhibitor project, cell-based, second counter screen, HEK293 TRPC4/5HT1a, Fluo-4 (AID 434978;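 active = primary screen active whose calcium signal fell more than 3 SD beyond the full-serotonin control mean in both duplicate plates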). Conditions: Fluo-4 calcium flux, at 10 µM, serotonin added to trigger calcium flux; stronger effect = higher value.
In experiment [14] the test system is TRPC4 (mouse), co-expressed with 5HT1a in HEK293. Nature of the experiment: calcium flux potentiators in TRPC4/5HT1a cells, confirmation, counter-screen for TRPC4 potentiator project, cell-based, second counter screen, HEK293 TRPC4/5HT1a, Fluo-4 (AID 434979;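 active = signal rise over 3 SD above mean of control wells given weak agonist, in both repeats and first screen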). The following applies: Fluo-4 calcium flux, at 10 µM, serotonin added at its EC20 dose; stronger effect = higher value.

Experiment [15] in a line: calcium flux activation in mu-opioid HEK293 cells, confirmation, counter-screen for TRPC4 activator project, cell-based, HEK293 mu-opioid receptor line (AID 449723;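 active = hit in primary screen, with calcium signal over 5 SD above buffer well mean in both duplicates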;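 also: counter screen cells carry the mu-opioid receptor alone and lack TRPC4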). The following applies: Fluo-4 calcium fluorescence, at 10 µM; stronger effect = higher value.
The nature of experiment [16]: calcium flux enhancement in mu-opioid HEK293 cells, confirmation, counter-screen for TRPC4 allosteric potentiator project, cell-based, HEK293 mu-opioid receptor line (AID 449724;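 active = calcium signal rise more than 3 SD above the low-dose agonist control mean, in both duplicate plates and the primary screen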;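 also: HEK293 cells carrying mu-opioid receptor only with no TRPC4 channel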). The following applies: Fluo-4 calcium flux, at 10 µM, compound added before EC20 DAMGO stimulus; stronger effect = higher value.

For some assays here: Potency and affinity values are given separately. Activity calls are given as the source filed them.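 The calls were made as follows, unless noted: active = fluorescence ratio normalized to control raised more than 50% in primary screen plus both repeat runs; inactive = the rest.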

Chain of Short transient receptor potential channel 4 (Mus musculus) (Q9QUQ5 whole entry, looked up): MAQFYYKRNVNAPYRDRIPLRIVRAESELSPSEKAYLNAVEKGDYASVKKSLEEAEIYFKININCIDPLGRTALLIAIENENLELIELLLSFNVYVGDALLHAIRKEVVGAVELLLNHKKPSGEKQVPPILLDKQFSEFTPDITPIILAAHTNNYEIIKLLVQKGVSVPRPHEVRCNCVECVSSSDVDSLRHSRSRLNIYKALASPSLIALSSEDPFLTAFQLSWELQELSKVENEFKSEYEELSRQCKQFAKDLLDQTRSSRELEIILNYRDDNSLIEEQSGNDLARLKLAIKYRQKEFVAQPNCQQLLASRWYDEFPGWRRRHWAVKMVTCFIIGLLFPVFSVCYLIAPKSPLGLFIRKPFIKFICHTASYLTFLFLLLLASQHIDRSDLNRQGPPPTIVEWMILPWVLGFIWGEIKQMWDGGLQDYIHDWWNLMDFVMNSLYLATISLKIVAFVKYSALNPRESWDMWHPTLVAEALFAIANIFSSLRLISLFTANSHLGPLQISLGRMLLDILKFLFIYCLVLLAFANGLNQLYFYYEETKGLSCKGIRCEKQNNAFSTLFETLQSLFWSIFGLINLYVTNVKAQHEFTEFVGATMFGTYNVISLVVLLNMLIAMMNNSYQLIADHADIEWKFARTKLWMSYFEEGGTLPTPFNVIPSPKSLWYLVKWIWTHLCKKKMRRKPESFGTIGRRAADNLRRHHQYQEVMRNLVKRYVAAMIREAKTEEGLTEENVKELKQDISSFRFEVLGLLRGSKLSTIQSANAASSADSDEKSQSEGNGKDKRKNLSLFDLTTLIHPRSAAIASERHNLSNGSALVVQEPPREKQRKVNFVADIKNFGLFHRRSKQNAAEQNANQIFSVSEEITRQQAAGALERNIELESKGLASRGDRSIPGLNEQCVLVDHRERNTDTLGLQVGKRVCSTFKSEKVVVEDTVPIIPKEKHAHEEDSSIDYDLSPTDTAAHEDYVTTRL

By inhibition is commonly meant the share of the control response that was lost under treatment. Take `CC(C)(C)c1cc2cccnc2n1Cc1ccccc1`: the outcome in experiment [1], in experiment [2], in [3], in experiment [4], in experiment [7] and in [8] was inactive. Also, the compound was classed as inactive in experiment [9], in [10], in experiment [11], in [12], in experiment [14] and in experiment [15]. Moreover, in experiment [16], the outcome was inactive. Further, the inhibition in experiment [5] was 95% (active); in [6], 70% (active); in experiment [13], 15.4% (active).

Turning to `Nc1c2c(nc3ccccc13)CCC2`, the result in experiment [1], in [2], in experiment [3], in experiment [4], in experiment [7] and in [8] was inactive. Further, the call in experiment [10], in experiment [11], in experiment [12], in experiment [14], in experiment [15] and in [16] was inactive. Moreover, the inhibition in experiment [5] is 97% (active); in experiment [6], 44% (active); in [9], 16.5% (active); in experiment [13], 29.6% (active).

For `Cc1ccc(NC(=S)N(CCCN(C)C)Cc2cc3cc4c(cc3[nH]c2=O)OCO4)c(C)c1`, the result in [1], in experiment [2], in experiment [3], in [4], in experiment [7] and in [8] was inactive. The call in experiment [9], in experiment [10], in [11], in [12], in experiment [14] and in experiment [15] was inactive. Further, the outcome in [16] was inactive. The inhibition in [5] is 96% (active); in [6], 70% (active); in experiment [13] it was 14.4% (active).

For `COCCn1c(SCC(=O)c2ccccc2)nc2ccccc2c1=O`, the result in experiment [1], in experiment [2], in experiment [3], in experiment [4], in experiment [7] and in experiment [8] was inactive. Further, the compound was classed as inactive in experiment [9], in experiment [10], in experiment [11], in experiment [12], in [14] and in experiment [15]. In addition, the result in experiment [16] was inactive. Also, the inhibition was 91% (active) in [5], 48% (active) in experiment [6] and 20.4% (active) in experiment [13].

Consider `O=C(Nc1ccc(Oc2ccccc2)nc1)C1CCN(Cc2ccccc2)CC1`, for which the result in experiment [1], in [2], in experiment [3], in experiment [4], in [6] and in [7] was inactive. Also, the result in experiment [8], in [9], in [10], in [11], in experiment [12] and in experiment [14] was inactive. The outcome in [15] and in [16] was inactive. Further, the inhibition in experiment [5] was 74% (active); in experiment [13], 32.6% (active).

As to `Fc1ccccc1COc1ccc(Br)cc1CNCC1CCCO1` (stereo not drawn), the result in [1], in experiment [2], in experiment [3], in experiment [4], in [7] and in experiment [8] was inactive. In addition, the compound was classed as inactive in experiment [10], in experiment [11], in experiment [12], in experiment [14], in [15] and in experiment [16]. Also, the inhibition in experiment [5] is 91% (active); in experiment [6] it was 42% (active); in [9], 39.5% (active); in experiment [13] it was 16.8% (active).

With `CC(C)=CCCC(C)CN1CCC(n2nccc2NC(=O)C2CCCC2)CC1` (stereo not drawn), the result in experiment [1], in experiment [2], in experiment [3], in [4], in [7] and in experiment [8] was inactive. For the same compound, the compound was called inactive in experiment [9], in experiment [10], in [11], in experiment [12], in experiment [14] and in experiment [15]. Besides, in [16], the outcome was inactive. For the same compound, the figures for the inhibition in experiment [5], in [6] and in experiment [13] were 99% (active), 63% (active) and 38% (active), respectively.

For `Cc1[nH]nc(-c2ccc(O)cc2O)c1-c1ccc(Cl)cc1`, the result in [1], in experiment [2], in experiment [3], in [4], in experiment [6] and in experiment [7] was inactive. Further, the result in experiment [8], in experiment [9], in [10], in experiment [11], in [12] and in experiment [14] was inactive. Further, the result in [15] and in [16] was inactive. Besides, the inhibition in experiment [5] was 86% (active); in experiment [13], 23.5% (active).
